In PubChem BioAssay one finds inhibition and activity data, which are given here for 40 compounds.

This is one part of the list. Activity calls are given as the source filed them. Unless noted, no stated cut-off is given here; in the data, active means activity above about 50%; inactive means the rest.

Chain of Tumor necrosis factor receptor superfamily member 10B (Homo sapiens) (O14763 whole entry, looked up): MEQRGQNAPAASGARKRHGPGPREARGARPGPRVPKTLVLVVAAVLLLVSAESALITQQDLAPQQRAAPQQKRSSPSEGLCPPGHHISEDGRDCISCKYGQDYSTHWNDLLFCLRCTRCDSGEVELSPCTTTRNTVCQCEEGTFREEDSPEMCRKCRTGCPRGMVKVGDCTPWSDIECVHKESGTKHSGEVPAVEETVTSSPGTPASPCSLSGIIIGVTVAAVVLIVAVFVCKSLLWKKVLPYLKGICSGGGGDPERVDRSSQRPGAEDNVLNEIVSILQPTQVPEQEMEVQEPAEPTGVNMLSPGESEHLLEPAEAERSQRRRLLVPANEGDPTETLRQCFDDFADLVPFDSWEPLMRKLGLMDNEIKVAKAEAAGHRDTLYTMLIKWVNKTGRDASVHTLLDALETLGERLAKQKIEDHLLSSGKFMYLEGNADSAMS

Test system in the first assay: not listed separately
As to the kind of experiment: HIF-2a reporter inhibitor retest, confirmation, luminescence, 786-0 RCC cells (AID 651580;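 active means mean inhibition across four replicates of at least 40 percent at the single tested concentration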). To be noted: HIF-2a luciferase reporter luminescence, overnight, at 18.8 µM, stronger effect = higher value.
In the case of `CCC(C)(C)c1ccc(Oc2ccc(NC(=O)COC(=O)C3=COCCO3)cc2)cc1`, the inhibition was 97.8% (active).

With `CS(=O)(=O)N(Cc1ccc(Cl)cc1)c1ccc(C(=O)NCCSCc2ccco2)cc1`, the inhibition is -0.82% (inactive).

Consider `O=C1C=C(c2ccc(Cl)cc2)C(=O)N1Nc1ccccc1`, for which the inhibition was 95.2% (active).

Turning to `COc1ccc(CC(N)c2csc(NC(=O)Nc3ccc(C(C)C)cc3)n2)cc1` (centres undefined), the inhibition was 3.55% (inactive).

On to `CCN1CCN(CCNC(=O)c2ccc3c(c2)NC(=O)/C(=C\c2cccc(Cl)c2)S3)CC1`, for which the inhibition was -18.3% (inactive).

Regarding `Cc1cc(Cl)c(S(=O)(=O)Nc2ccc3c(c2)OCCO3)cc1OCC(N)=O`, the inhibition is 46.5% (active).

Take `COC(=O)c1c(NC(=O)CCCC(=O)O)sc2c1CCCCC2`: the inhibition was 41.2% (active).

Consider `O=C(CCl)N(Cc1cccc([N+](=O)[O-])c1)c1cccc(Cl)c1`, for which the inhibition is 62.8% (active).

With `Cc1nnnn1/C(=C\c1ccccc1)C(=O)OCC(=O)N1CC2(C)CC1CC(C)(C)C2` (centres undefined), the inhibition is 62% (active).

For the compound `CCOc1ccc(CNC(=O)C2CCCN(c3nnc(C)c4c(C)n(-c5ccccc5)nc34)C2)cc1` (centres undefined), the inhibition was 6.1% (inactive).

Regarding `O=S(=O)([N-]c1nc2ccccc2nc1-[n+]1ccc(Cc2ccccc2)cc1)c1ccc(Br)s1`, the inhibition is -48.2% (inactive).

For the compound `OCCN1CCN(C(=S)c2ccc(-c3ccccc3)cc2)CC1`, the inhibition was 93% (active).

For the compound `COc1cc2c(cc1O)C(SC)=NC(C)(C)C2`, the inhibition is 2.51% (inactive).

In the case of `COc1ccc(C(=O)/C=C/c2ccc(-c3ccccc3)cc2)cc1CSCC(=O)O`, the inhibition is -10.7% (inactive).

On to `CC[C@@H]1Cc2cc(O)ccc2C2=C1c1ccc(O)cc1C[C@H]2CC`, for which the inhibition is 54.5% (active).

As for `CN(C)CCNC(=O)c1cccc(-c2cnc3c(NC=O)cc(-c4cccc(C(F)(F)F)c4)cn23)c1`, the inhibition is 8.84% (inactive).

Test system in the next assay: not listed separately
As to the kind of experiment: HIF-1a luciferase reporter signal reduction – MiaPaCa-2 cells, single concentration, counter-screen for HIF-2a inhibitor project, confirmation (AID 651589;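 active means mean inhibition of the reporter signal across four replicates at the single tested dose of 50% or more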). As to conditions: MiaPaCa-2 HIF-1a luciferase reporter, desferoxamine, overnight; at 18.8 µM; stronger effect = higher value.
As for `CCC(C)(C)c1ccc(Oc2ccc(NC(=O)COC(=O)C3=COCCO3)cc2)cc1`, the inhibition is 92.9% (active).

`CS(=O)(=O)N(Cc1ccc(Cl)cc1)c1ccc(C(=O)NCCSCc2ccco2)cc1`: the inhibition was 45.5% (inactive).

Take `O=C1C=C(c2ccc(Cl)cc2)C(=O)N1Nc1ccccc1`: the inhibition is 41% (inactive).

On to `COc1ccc(CC(N)c2csc(NC(=O)Nc3ccc(C(C)C)cc3)n2)cc1` (centres undefined), for which the inhibition was 101% (active).

As to `CCN1CCN(CCNC(=O)c2ccc3c(c2)NC(=O)/C(=C\c2cccc(Cl)c2)S3)CC1`, the inhibition was 108% (active).

As for `Cc1cc(Cl)c(S(=O)(=O)Nc2ccc3c(c2)OCCO3)cc1OCC(N)=O`, the inhibition was 52.6% (active).

`COC(=O)c1c(NC(=O)CCCC(=O)O)sc2c1CCCCC2`: the inhibition was 27.3% (inactive).

For the compound `O=C(CCl)N(Cc1cccc([N+](=O)[O-])c1)c1cccc(Cl)c1`, the inhibition is 107% (active).

For `Cc1nnnn1/C(=C\c1ccccc1)C(=O)OCC(=O)N1CC2(C)CC1CC(C)(C)C2` (centres undefined), the inhibition is 67.3% (active).

As to `CCOc1ccc(CNC(=O)C2CCCN(c3nnc(C)c4c(C)n(-c5ccccc5)nc34)C2)cc1` (centres undefined), the inhibition was -3.66% (inactive).

`O=S(=O)([N-]c1nc2ccccc2nc1-[n+]1ccc(Cc2ccccc2)cc1)c1ccc(Br)s1`: the inhibition was 79.1% (active).

`OCCN1CCN(C(=S)c2ccc(-c3ccccc3)cc2)CC1`: the inhibition was 69.1% (active).

For the compound `COc1cc2c(cc1O)C(SC)=NC(C)(C)C2`, the inhibition is 66.5% (active).

On to `COc1ccc(C(=O)/C=C/c2ccc(-c3ccccc3)cc2)cc1CSCC(=O)O`, for which the inhibition is 62.4% (active).

Regarding `CC[C@@H]1Cc2cc(O)ccc2C2=C1c1ccc(O)cc1C[C@H]2CC`, the inhibition is 104% (active).

For `CN(C)CCNC(=O)c1cccc(-c2cnc3c(NC=O)cc(-c4cccc(C(F)(F)F)c4)cn23)c1`, the inhibition is 106% (active).

Another assay has as its target Tumor necrosis factor receptor superfamily member 10B (Homo sapiens) (UniProt O14763). Description: caspase-8 TRAIL sensitization, hit retest, confirmation, cell-based, NB7+caspase-8, with/without TRAIL, luminescence panel (AID 651596). To be noted: NB7 neuroblastoma + caspase-8, TRAIL sensitization, luminescence viability, with TRAIL, mean of runs, at 10 µM, stronger effect = higher value.
Take `Cn1cc(S(=O)(=O)CC(=O)N2CCCc3ccccc32)c2ccccc21`: the activity came to 1.93%.

With `O=C(CN1C(=O)c2ccccc2S1(=O)=O)c1ccc(Cl)cc1Cl`, the activity was 64.3%.

As for `C(=N\Nc1nc2ccccc2[nH]1)/c1ccc2ncccc2c1`, the activity was found to be 81%.

In the case of `Cc1ccc(CN2[C@@H](Cc3ccccc3)C(=O)CS2(=O)=O)cc1`, the activity turned out to be 81%.

Take `COc1ccc(CC(N)c2csc(NC(=O)Nc3ccc(C(C)C)cc3)n2)cc1` (centres undefined): the activity is 82.5%.

For the compound `Clc1ccc(-c2nc(-c3cnccn3)no2)cc1`, the activity was 45.6%.

Turning to `COc1cc(C2CC(c3cccs3)=NN2C(=O)CCl)ccc1OC(F)F` (centres undefined), the activity came out at 99.5%.

Take `Cc1nc(SCCC(=O)O)c2cc(-c3ccccc3)sc2n1`: the activity came to 59%.

For the compound `CCc1ccc(C(=O)Cn2ncc(Cl)c(Cl)c2=O)cc1`, the activity was determined as 99.2%.

Take `COc1ccccc1OCCNC(=O)c1ccc2c(c1)OCCO2`: the activity stood at 41%.

For the compound `CCOc1ccc2nc(-c3ccccc3)[nH]c2c1`, the activity is 81.2%.

As for `COc1ccc(C(=O)Nc2nnc(SCC(=O)NCc3ccco3)s2)c(OC)c1`, the activity is 65.7%.

In the case of `COc1ccc(OC)c(NC(=O)c2cc(-c3cc(Cl)ccc3O)n[nH]2)c1`, the activity was determined as 33.7%.

With `O=C(Nc1cc2ccccc2oc1=O)c1ccccc1`, the activity worked out at 54.1%.

Take `O=C(CCl)N(Cc1cccc([N+](=O)[O-])c1)c1cccc(Cl)c1`: the activity was found to be 99.1%.

Turning to `CCOc1ccc(OCc2cccc(C(=O)N3CCOCC3)c2)cc1`, the activity worked out at 58.8%.

Consider `CC(/C=N/NC(=O)c1cccs1)=C\c1ccccc1`, for which the activity was found to be 61.9%.

Consider `CN(C(=O)c1ccco1)c1nc2c(s1)CCCC2`, for which the activity came out at 58.4%.

In the case of `CCOC(=O)c1c(CSC(=N)N)n(-c2ccc(C)cc2)c2cc(Br)c(OC(C)=O)cc12`, the activity is 90.7%.

For `COc1ccc(-c2cc3ccc(F)cc3cn2)cc1`, the activity was determined as 66.5%.

For `O=C(/C=C/c1cccc(F)c1)N1CCc2ccccc21`, the activity is 55.1%.

In the case of `CC(C)C[C@H]1CNC(=S)N1C[C@H]1CCCN1C[C@H](Cc1ccccc1)N1C[C@H](Cc2ccc(O)cc2)N(CC2CCCCC2)C1=S`, the activity was -0.175%.

With `Cc1ccc(NC(=O)C(=O)Nc2ccccn2)cc1`, the activity is 75.7%.

In the case of `CCOC(=O)c1sc2nc(-c3ccccc3)ccc2c1N`, the activity was 76.1%.

Take `Cc1cccc(NC(=S)N/N=C/c2ccc([N+](=O)[O-])s2)c1`: the activity worked out at 37.4%.

With `CN(C)CCNC(=O)c1cccc(-c2cnc3c(NC=O)cc(-c4cccc(C(F)(F)F)c4)cn23)c1`, the activity was 46.6%.

With `Cc1ccc(OCc2nc(-c3ccccn3)no2)c(Br)c1`, the activity turned out to be 59.6%.
